Data on 45 compounds can be found in article PMC4336329 (PLoS ONE, 2015).

The campaign covered roughly 310,000 compounds. About 14,000 (4.5%) showed an effect of 50% or more. The effect is printed as a negative number. The entries come from a sample that favours strong results as a whole.
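Also: peak tail current of the secondary pulse compared with the same well before compound.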

Sequence of human ether-à-go-go-related gene (hERG) potassium channel (Q12809 whole entry, looked up): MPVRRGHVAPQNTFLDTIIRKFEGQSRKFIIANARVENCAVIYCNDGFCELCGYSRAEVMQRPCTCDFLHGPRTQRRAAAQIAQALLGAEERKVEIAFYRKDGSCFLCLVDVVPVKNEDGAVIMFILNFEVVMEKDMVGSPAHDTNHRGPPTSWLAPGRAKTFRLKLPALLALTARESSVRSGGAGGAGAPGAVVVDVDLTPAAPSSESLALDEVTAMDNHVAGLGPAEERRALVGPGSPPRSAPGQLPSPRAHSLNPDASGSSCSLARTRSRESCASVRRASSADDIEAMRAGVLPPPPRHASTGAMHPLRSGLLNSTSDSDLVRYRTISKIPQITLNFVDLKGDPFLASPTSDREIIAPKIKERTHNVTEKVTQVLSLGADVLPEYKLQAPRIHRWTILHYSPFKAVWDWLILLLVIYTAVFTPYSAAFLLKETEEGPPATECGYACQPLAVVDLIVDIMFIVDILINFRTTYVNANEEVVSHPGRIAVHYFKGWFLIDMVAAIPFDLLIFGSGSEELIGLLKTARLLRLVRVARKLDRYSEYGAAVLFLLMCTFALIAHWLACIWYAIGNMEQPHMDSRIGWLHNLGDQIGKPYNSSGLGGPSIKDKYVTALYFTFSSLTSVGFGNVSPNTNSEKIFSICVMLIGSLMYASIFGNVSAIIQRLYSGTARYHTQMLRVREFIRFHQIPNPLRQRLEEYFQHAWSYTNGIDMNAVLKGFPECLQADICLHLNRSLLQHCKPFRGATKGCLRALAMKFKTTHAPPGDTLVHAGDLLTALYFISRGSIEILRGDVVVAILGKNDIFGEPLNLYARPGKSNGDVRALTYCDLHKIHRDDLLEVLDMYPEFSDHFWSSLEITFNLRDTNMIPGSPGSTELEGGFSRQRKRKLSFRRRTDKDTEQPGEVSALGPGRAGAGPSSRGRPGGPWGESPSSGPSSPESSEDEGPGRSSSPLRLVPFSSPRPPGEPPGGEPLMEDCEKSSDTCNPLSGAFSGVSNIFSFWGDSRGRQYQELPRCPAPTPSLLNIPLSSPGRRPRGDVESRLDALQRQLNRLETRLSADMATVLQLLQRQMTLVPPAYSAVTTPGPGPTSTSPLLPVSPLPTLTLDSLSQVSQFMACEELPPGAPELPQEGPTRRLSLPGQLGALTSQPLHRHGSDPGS

This assay addresses human ether-à-go-go-related gene (hERG) potassium channel (human, UniProt Q12809). As to the kind of experiment: primary screen, population patch clamp on CHO cells stably expressing hERG; higher = less effect of the substance.
Take `COc1ccc(-c2csc3nc(C)nc(N4CCCCC4)c23)cc1OC`: the “hERG current change (%, negative = inhibition) at 10uM” value is listed as -7.85%.
For `CCOc1ccc(N(CC(=O)Nc2ccc(OC)cc2)S(C)(=O)=O)cc1`, the “hERG current change (%, negative = inhibition) at 10uM” value is listed as 3.39%.
On to `COc1ccc(CN2CCN(C(=O)c3cccc4ccccc34)CC2)c(OC)c1OC.O=C(O)C(=O)O`, for which the “hERG current change (%, negative = inhibition) at 10uM” value came out at 11.9%.
For `Cc1cccc(N2CC(C(=O)Nc3nnc(SCCN4CCOCC4)s3)CC2=O)c1` (stereo not drawn), the “hERG current change (%, negative = inhibition) at 10uM” value stood at 0.559%.
Under `CCC12OC(=N)C(C#N)(C1C)C(C#N)(C#N)C(c1ccccc1)O2` (stereo not drawn) stands 2.68%.
With `O=C(CSc1nc2ccccc2[nH]1)N1CCN(c2ccccc2)CC1` the figure was -0.235%; with `O=C(c1ccccn1)N1CCCC(N2CCN(c3cccc(C(F)(F)F)c3)CC2)C1` (stereo not drawn), -28.8%; with `CC(C)(C)NCC(O)COCc1ccc(Cl)cc1.Cl` (stereo not drawn), -24.6%.
Turning to `O=S(=O)(c1ccc2c(c1)OCCO2)N1CCC(c2nc3ccccc3[nH]2)CC1`, the “hERG current change (%, negative = inhibition) at 10uM” value is 3.43%.
In the case of `O=C(CNC(=O)c1cccs1)N/N=C/c1cccc(Cl)c1`, the “hERG current change (%, negative = inhibition) at 10uM” value was -5.74%.
In the case of `CCOC(=O)N1CCC(NC(=O)c2cc(-c3ccc(F)cc3)[nH]c2C)CC1`, the “hERG current change (%, negative = inhibition) at 10uM” value is on record as -0.721%.
`Cc1ccc(C(=O)c2ccc(N3CCOCC3)c(F)c2)cc1`: the “hERG current change (%, negative = inhibition) at 10uM” value is on record as -22%.
As for `Cn1c(=O)c2c(nc(N3CCCC3)n2C)n(C)c1=O`, the “hERG current change (%, negative = inhibition) at 10uM” value was 10%.
With `Cc1sc2nc(CSc3ccccc3)nc(N3CCC(C(N)=O)CC3)c2c1C`, the “hERG current change (%, negative = inhibition) at 10uM” value amounted to -8.46%.
Under `CCOC(=O)N1CCN(C(=O)C2CCN(C(=O)c3ccc([N+](=O)[O-])cc3)CC2)CC1` stands -72%; under `CC(=O)N1CCN(C(=O)c2cc(-c3cccc4ccccc34)nc3ccccc23)CC1`, -28.9%; under `COc1cc(/C=N/Nc2ccc(F)cc2F)cc(OC)c1O`, -2.17%.
Take `CCC(NC(=O)c1ccccc1NC(=O)c1ccco1)C(=O)NNC(=O)c1ccc(OC)cc1` (stereo not drawn): the “hERG current change (%, negative = inhibition) at 10uM” value is given as 10.3%.
On to `COc1cccc(-c2nc3ccc(O)cc3c(=O)o2)c1`, for which the “hERG current change (%, negative = inhibition) at 10uM” value is given as 1.21%.
With `O=C(c1cccc(Cl)c1)N1CCN(c2ccc(N3CCOCC3)nn2)CC1` the figure was -34.8%; with `CC1(C)C(=O)Nc2ccccc2N1C(=O)COC(=O)Cc1c(F)cccc1Cl`, -50.1%.
With `COc1ccc(CNCCc2ccc3c(c2)OCO3)cc1Br.O=C(O)C(=O)O` the figure was -50.5%.
For `CC1(C)Cc2cccc(OCC(=O)N3CCN(c4cccc(Cl)c4)CC3)c2O1`, the “hERG current change (%, negative = inhibition) at 10uM” value was -4.1%.
Regarding `O=c1c2cn[nH]c2nc(SCc2cc(=O)n3cc(Br)ccc3n2)n1-c1ccc(Br)cc1`, the “hERG current change (%, negative = inhibition) at 10uM” value is recorded as -24.8%.
Under `COc1ccc(CCNC(=O)C2CC(c3ccc(C(F)(F)F)cc3)=NO2)cc1` (stereo not drawn) stands -6.74%; under `Br.C=CCn1c(=N)n(CC(=O)c2ccccc2)c2ccccc21`, -23.9%.
In the case of `COc1ccc(NC(=O)NCc2ccncc2)cc1`, the “hERG current change (%, negative = inhibition) at 10uM” value was found to be 13.8%.
For the compound `Cc1cc(C(F)(F)F)nn1Cc1ccc(C(=O)NCc2ccco2)o1`, the “hERG current change (%, negative = inhibition) at 10uM” value was 5.14%.
Consider `Cc1onc(-c2c(Cl)cccc2Cl)c1C(=O)n1nnc2ccccc21`, for which the “hERG current change (%, negative = inhibition) at 10uM” value was -3.48%.
With `O=c1[nH]c2cccnc2n1Cc1ccccc1` the figure was 7.67%.
`CS(=O)(=O)Nc1ccc(C2=NN(C(=O)c3ccco3)C(c3ccc(F)cc3)C2)cc1` (stereo not drawn): the “hERG current change (%, negative = inhibition) at 10uM” value is -81.1%.
With `COc1ccccc1C(CNC(=O)c1cccc(NS(=O)(=O)c2ccc(Br)cc2)c1)N(C)C` (stereo not drawn), the “hERG current change (%, negative = inhibition) at 10uM” value is -51.7%.
On to `Cc1ccccc1-c1nc(CN2CCC(C(=O)NCCC3=CCCCC3)CC2)c(C)o1`, for which the “hERG current change (%, negative = inhibition) at 10uM” value is given as -66.7%.
With `COc1ccc(-c2[nH]c(-c3ccc(F)cc3)nc2SCC(=O)NCc2ccco2)cc1OC`, the “hERG current change (%, negative = inhibition) at 10uM” value was 18.8%.
For the compound `COc1ccc(-n2c(Cc3ccccc3)nc3ccccc3c2=O)cc1`, the “hERG current change (%, negative = inhibition) at 10uM” value is listed as -92.8%.
Under `CC(=O)Nc1ccc(NC(=O)C(C)OC(=O)CCCc2c[nH]c3ccccc23)cc1` (stereo not drawn) stands 7.68%.
For `Oc1nc(-c2ccc(Br)cc2)n2ccncc12`, the “hERG current change (%, negative = inhibition) at 10uM” value is -8.14%.
Take `CC(=O)N(C(C)=O)c1nc2nc(C)cc(C)n2n1`: the “hERG current change (%, negative = inhibition) at 10uM” value is recorded as -42.3%.
For `COc1cccc(OC)c1C(=O)Nc1c(C(=O)N2CCN(C)CC2)oc2ccccc12`, the “hERG current change (%, negative = inhibition) at 10uM” value was -29.1%.
On to `CCOC(=O)C1CCN(C(=O)c2cc(-c3ccncc3)nc3ccccc23)CC1`, for which the “hERG current change (%, negative = inhibition) at 10uM” value was -67.2%.
Turning to `COc1ccc(C(=O)Nc2ccc(CN3CCCCC3)cc2)cc1`, the “hERG current change (%, negative = inhibition) at 10uM” value is on record as -40.3%.
For `Cn1ccc(-c2ccccc2)c(C#N)c1=O`, the “hERG current change (%, negative = inhibition) at 10uM” value is reported as 3.34%.
Consider `O=C(CCC(=O)N1CCN(c2ccc(F)cc2)CC1)c1ccccc1`, for which the “hERG current change (%, negative = inhibition) at 10uM” value stood at -12.7%.
For the compound `CCOC(=O)c1cnc2ccc(C)cc2c1NCCO`, the “hERG current change (%, negative = inhibition) at 10uM” value is listed as -66.4%.
With `Cc1cc(C)cc(NC(=O)C(OC(=O)Cn2cnc3c2c(=O)n(C)c(=O)n3C)c2ccccc2)c1` (stereo not drawn) the figure was -69.7%.
